From PubChem BioAssay
Only some compounds are listed: those with a hit (about 2.9% of all), similar ones and a draw of the others.
E-sel TNF inh: E-selectin induction blockers in HUVEC – imaging, immunofluorescence, high content, primary screen; HUVEC TNFa-induced E-selectin immunofluorescence; inhibition, % at 2 µM; actives 0.71% (n = 120,000); AID 1246, 2008;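 active means inhibition above the batch mean plus 3 SD, and confirmed as a hit on visual image review, cut at about 43% in these data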;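 further: 0% = TNF-stimulated DMSO wells and 100% = unstimulated control wells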
ERa SRC1 inh: ERα–SRC-1 coactivator interaction inhibitors, primary screen, biochemical, TR-FRET, ERα LBD, estradiol-bound. inhibition, % at 25.6 µM. Estrogen receptor (Homo sapiens), P03372. TR-FRET ER-alpha LBD / SRC-1 peptide. actives 1.7% (n = 86,000); in the data active means inhibition above about 50%;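 further: 0% = receptor plus peptide control and 100% = peptide only without receptor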
Target sequence (P03372 whole entry, looked up, the tested form may be a part): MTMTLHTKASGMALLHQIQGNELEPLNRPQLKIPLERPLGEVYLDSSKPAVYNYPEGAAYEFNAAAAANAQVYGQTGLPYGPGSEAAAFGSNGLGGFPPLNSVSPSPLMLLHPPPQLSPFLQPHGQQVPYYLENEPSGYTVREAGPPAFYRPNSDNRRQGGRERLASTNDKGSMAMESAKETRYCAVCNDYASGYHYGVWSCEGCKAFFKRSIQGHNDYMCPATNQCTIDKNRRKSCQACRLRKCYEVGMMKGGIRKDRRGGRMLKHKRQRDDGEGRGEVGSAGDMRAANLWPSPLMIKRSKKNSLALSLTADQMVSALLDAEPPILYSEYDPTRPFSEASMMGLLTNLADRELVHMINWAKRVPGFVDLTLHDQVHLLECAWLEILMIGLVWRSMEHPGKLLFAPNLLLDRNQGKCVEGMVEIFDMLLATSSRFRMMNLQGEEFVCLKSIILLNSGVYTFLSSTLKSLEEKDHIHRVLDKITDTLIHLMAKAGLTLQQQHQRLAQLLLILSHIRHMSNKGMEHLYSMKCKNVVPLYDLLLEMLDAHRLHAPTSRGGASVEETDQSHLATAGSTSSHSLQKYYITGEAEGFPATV
F-actin modifier: modifiers of F-actin cytoskeleton organization, primary screen, imaging, HUVEC, phalloidin staining, high-content imaging; actives 0.18% (n = 91,000); inhibition, % at 2 µM; HUVEC TNFa F-actin phalloidin imaging;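 active means inhibition above the batch mean plus 3 SD and confirmed as a hit by visual image inspection, cut at about 30% in these data, passing the limit was not always enough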
ERa coact pot: enhancers of ERα–SRC-1 coactivator binding, primary screen, biochemical, TR-FRET, ERα LBD, low estradiol | AID 639, 2007 | Estrogen receptor (Homo sapiens), P03372 | coactivator binding (% of control), % at 25.6 µM | actives 1.3% (n = 86,000) | TR-FRET ERalpha-LBD/SRC-Cy5 coactivator binding, 2 h; 100 = basal binding, no effect; in the data active means activity above about 200%;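 further: binding measured in presence of low estradiol as agonist stimulus; 0% = peptide alone without receptor and 100% = receptor with peptide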
ERb SRC1 inh: inhibitors of ERβ-SRC1 coactivator interaction, primary screen, biochemical, TR-FRET, ERβ LBD, SRC-1 peptide; Estrogen receptor beta (Homo sapiens), Q92731; TR-FRET ER-beta LBD / SRC1-Cy5 peptide binding; receptor agonist-loaded with 1 µM estradiol; inhibition, % at 25.6 µM; actives 1.3% (n = 86,000);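 active means compounds whose percent inhibition of the receptor-coactivator binding signal exceeds about 50% in the single-dose screen, limit read from the data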;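 further: 0% = receptor plus peptide wells without compound and 100% = peptide-only wells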
Calb biofilm kill: clotrimazole potentiators killing Candida biofilms, primary screen, with clotrimazole, Alamar Blue; C. albicans biofilm + clotrimazole; inhibition, % at 6 µM; actives 0.14% (n = 85,000);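 active means inhibition above 20%; inactive means inhibition below 20%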;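 further: preformed 24 hr biofilms exposed to compound for 48 hr; 0% = biofilm without compound and 100% = blank killed by clotrimazole plus chlorhexidine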
* hit, by the source's call; nt = no result given; [ ] = another dose, or the depositor's remark.

SMILES	E-sel TNF inh	ERa SRC1 inh	F-actin modifier	ERa coact pot	ERb SRC1 inh	Calb biofilm kill
O=C(Nc1ccccc1N1CCOCC1)c1ccc([N+](=O)[O-])cc1	21	nt	16	nt	nt	nt
Cc1nn(Cc2ccccc2)c(C)c1NC(=O)CSc1nc(-c2ccccc2)nc2c1cnn2-c1ccccc1	-14	72*[fluorescence artefact?]	22	150	37	0
CC1CCN(CCCNC(=O)c2ccc(Cn3c(=S)[nH]c4ccc(Br)cc4c3=O)cc2)CC1	16	nt	nt	nt	nt	nt
Cc1nc2ccc(S(=O)(=O)NCC(=O)NCCN3CCCCCC3)cc2s1	nt	57*[fluorescence artefact?]	-8	54	22	12
CCSc1nc2ccc(N3C(=O)C4C5C=CC(C5)C4C3=O)cc2s1 (stereo not given)	14	nt	nt	nt	nt	nt
O=C(Nc1ccccc1C(=O)N/N=C/c1ccco1)c1ccc(F)cc1	94*	nt	nt	nt	nt	nt
CCCCCn1c(CN2CCN(Cc3ccccc3)CC2)nc2c1c(=O)n(C)c(=O)n2C	100*	-8	-6	105	-3	8
CCOc1ccc2cc(C#N)c(SCC(=O)N3CCC(C)CC3)nc2c1	-10	7	-17	337*[fluorescence artefact?]	26	3
CCOC(=O)c1cccc(NC(=O)c2ccco2)c1	-5	-7	nt	105	-1	2
Cn1nc(CC(=O)N2CCN(c3ccccc3)CC2)c2ccccc2c1=O	21	-4	-7	119	-13	3
CC1=C(C(=O)N2CCOCC2)C(c2ccc(C)cc2)NC(=S)N1 (stereo not given)	-18	nt	nt	nt	nt	nt
COc1ccc(-c2noc(CSc3nc(N)c(-c4ccccc4)c(=O)[nH]3)n2)cc1OC	14	23	-16	79	7	3
COc1ccc(C(=O)NCC(=O)NCC(=O)OCC(=O)C(C)(C)C)cc1	3	nt	nt	nt	nt	nt
O=C(NCc1ccco1)C1Cc2ccccc2CN1S(=O)(=O)c1ccccc1F (stereo not given)	0	49	-3	202*[fluorescence artefact?]	40	-2
Cc1ccc(-c2nc(S(=O)(=O)c3ccc(F)cc3)c(SCC(=O)NCC3CCCO3)o2)cc1 (stereo not given)	-12	67*[fluorescence artefact?]	-17	107	25	2
Cc1nnc(NCc2ccncc2)c2ccccc12	-8	60*[fluorescence artefact?]	-79	179	50*[fluorescence artefact?]	3
COc1cc(-c2nnc(-c3ccc(S(=O)(=O)c4ccccc4)cc3)o2)cc(OC)c1OC	-10	58*	-10	86	36	5
CCCC1=[N+](CC(=O)c2ccc(C)cc2)CCn2cccc21	18	nt	nt	nt	nt	nt
CCSc1nnc(NC(=O)CSc2nc(CC)nc3c2c(=O)n(C)c(=O)n3C)s1	nt	-2	-14	254*	1	2
O=C(CN1CCCCC1)Nc1ccc(NC(=O)c2ccc(Cl)cc2)cc1Cl	0	nt	-22	nt	nt	nt
CC(C)(CO)NCC(O)Cn1cc(C=O)c2ccccc21 (stereo not given)	90*	nt	nt	nt	nt	nt
CCC1Sc2ccccc2N(CC(=O)NCCC2=CCCCC2)C1=O (stereo not given)	-16	0	4	90	0	0
C=CCn1c(C)cc(C(=O)CSc2n[nH]c(N)n2)c1C	4	3	10	91	-11	1
Cc1cccc(CSc2nc3c(cc2C#N)CCC3)c1	-26	21	-3	179	68*[fluorescence artefact?]	5
Cc1cc2oc(=O)cc(CN3CCN(Cc4ccccc4)CC3)c2cc1Cl	nt	4	-13	120	2	1
SMILES	E-sel TNF inh	ERa SRC1 inh	F-actin modifier	ERa coact pot	ERb SRC1 inh	Calb biofilm kill
O=c1c([N+](=O)[O-])c(N2CCCCC2)c2ccccc2n1-c1ccccc1	-6	35	6	99	0	1
CCOC(=O)c1c(Nc2nc(C)c(C(=O)NC)s2)sc(C)c1C	5	69*	2	97	19	2
COC(=O)COc1ccc(S(=O)(=O)Nc2ccc3c(c2)OCO3)cc1	-30	67*	-2	57	22	8
O=C(Nc1ccccc1Cl)c1ccccc1Cl	-8	-4	7	102	-6	4
CSc1ccccc1NC(=O)CN(c1ccccc1)S(=O)(=O)N(C)C	-34	9	11	91	15	7
O=C(NCc1cccs1)c1cc(-c2cccs2)on1	nt	-5	11	114	-6	7
COc1ccc(C(=O)CN2C(=O)NC3(CCCCC3)C2=O)cc1OC	-10	nt	nt	nt	nt	nt
NS(=O)(=O)c1ccc(CCNC(=O)c2ccc(C#CC3(O)CCCCC3)cc2)cc1	-38	nt	nt	nt	nt	nt
CCN(CC)c1ccc(N2C(=O)/C(=C/c3cccnc3)SC2=S)cc1	-12	nt	-8	nt	nt	nt
Cc1csc(C(C#N)C(=O)c2ccncc2)n1 (stereo not given)	-23	32	nt	65	63*	5
c1ccc(CC(Nc2ccccn2)c2ccccc2)cc1 (stereo not given)	-15	nt	nt	nt	nt	nt
CCOc1ccccc1N1CCN(S(=O)(=O)c2ccc3c4c(cccc24)C(=O)N3)CC1	-7	39	24	55	56*[fluorescence artefact?]	10
O=C1NCCCc2c1oc1cc(Br)c(O)c(Br)c21	97*	9	nt	109	21	-2
OC1(c2cccc(C(F)(F)F)c2)CCNCC1	-12	16	9	86	70*[fluorescence artefact?]	11
Cc1ccc2cc(C#N)c(N3CCCN(C(=O)C4CCCO4)CC3)nc2c1 (stereo not given)	18	-2	37	92	8	5
COc1ccc(C2(CNC(C)=O)CCCC2)cc1OC	nt	5	3	82	-4	0
COc1cccc(C(=O)NC2CC3CCCC(C2)N3CC(=O)Nc2ccc(N(C)C)cc2)c1 (stereo not given)	-1	10	-9	97	6	10
C=CCSC1=N/C(=C\C=C\c2ccco2)C(=O)S1	nt	78*	-23	63	64*	7
FC(F)(F)c1cnc(Oc2ccccc2-c2nnco2)c(Cl)c1	-4	1	-8	96	-6	10
CCOC(=O)c1c(-c2ccc(C)cc2)csc1NC(=O)CCSc1nnc2ccccn12	7	nt	nt	nt	nt	nt
COc1ccccc1NC(=O)c1c(NC(=O)c2ccco2)sc2c1CCC2	-3	70*[fluorescence artefact?]	28	177	34	4
CC(=O)c1cccc(NC(=O)CN(c2ccccc2)S(C)(=O)=O)c1	-70	28	nt	711*[fluorescence artefact?]	48	5
O=S(=O)(Nc1cccc2ccccc12)N1CCCC1	-35	-6	2	115	-10	-2
O=C(NC1=NCCS1)c1ccc([N+](=O)[O-])cc1Cl	5	nt	nt	nt	nt	nt
Cc1cc(C)nc(Sc2nc(Cl)nc(N(c3ccccc3)c3ccccc3)n2)n1	2	nt	-8	nt	nt	nt
Cc1ccc(NC(=O)Cn2c(=O)oc3cc(S(=O)(=O)N4CCC(C)CC4)ccc32)cc1C	25	43	7	52	62*[fluorescence artefact?]	5
CCN(c1ccccc1)S(=O)(=O)c1cnc[nH]1	-6	7	nt	99	-1	-4
